From the supplement of paper PMC10849652 come the findings set out here.

About 7,900 targets were measured; listed, in parts, are those with a hit and a random draw of the rest. About 0.6% of all pairs of compound and target were hits. Values without a mark were called inactive.

UniProt P00367, sequence (P00367 whole entry, looked up): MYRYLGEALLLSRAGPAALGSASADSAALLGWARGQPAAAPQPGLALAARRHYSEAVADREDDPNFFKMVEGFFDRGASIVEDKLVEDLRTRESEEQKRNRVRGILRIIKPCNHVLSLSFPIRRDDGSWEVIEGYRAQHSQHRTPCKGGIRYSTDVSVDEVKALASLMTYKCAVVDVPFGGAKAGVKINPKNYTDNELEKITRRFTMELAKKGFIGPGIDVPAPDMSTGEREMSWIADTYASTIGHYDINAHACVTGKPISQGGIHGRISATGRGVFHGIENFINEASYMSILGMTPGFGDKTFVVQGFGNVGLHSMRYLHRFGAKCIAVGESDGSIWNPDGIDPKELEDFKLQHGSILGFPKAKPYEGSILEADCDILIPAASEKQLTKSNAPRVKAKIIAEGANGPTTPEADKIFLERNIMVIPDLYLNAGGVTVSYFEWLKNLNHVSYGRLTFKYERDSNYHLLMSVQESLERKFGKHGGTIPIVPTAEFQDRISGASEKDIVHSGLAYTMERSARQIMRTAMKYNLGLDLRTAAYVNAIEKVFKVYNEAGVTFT
UniProt Q9NVI1, sequence (Q9NVI1 whole entry, looked up): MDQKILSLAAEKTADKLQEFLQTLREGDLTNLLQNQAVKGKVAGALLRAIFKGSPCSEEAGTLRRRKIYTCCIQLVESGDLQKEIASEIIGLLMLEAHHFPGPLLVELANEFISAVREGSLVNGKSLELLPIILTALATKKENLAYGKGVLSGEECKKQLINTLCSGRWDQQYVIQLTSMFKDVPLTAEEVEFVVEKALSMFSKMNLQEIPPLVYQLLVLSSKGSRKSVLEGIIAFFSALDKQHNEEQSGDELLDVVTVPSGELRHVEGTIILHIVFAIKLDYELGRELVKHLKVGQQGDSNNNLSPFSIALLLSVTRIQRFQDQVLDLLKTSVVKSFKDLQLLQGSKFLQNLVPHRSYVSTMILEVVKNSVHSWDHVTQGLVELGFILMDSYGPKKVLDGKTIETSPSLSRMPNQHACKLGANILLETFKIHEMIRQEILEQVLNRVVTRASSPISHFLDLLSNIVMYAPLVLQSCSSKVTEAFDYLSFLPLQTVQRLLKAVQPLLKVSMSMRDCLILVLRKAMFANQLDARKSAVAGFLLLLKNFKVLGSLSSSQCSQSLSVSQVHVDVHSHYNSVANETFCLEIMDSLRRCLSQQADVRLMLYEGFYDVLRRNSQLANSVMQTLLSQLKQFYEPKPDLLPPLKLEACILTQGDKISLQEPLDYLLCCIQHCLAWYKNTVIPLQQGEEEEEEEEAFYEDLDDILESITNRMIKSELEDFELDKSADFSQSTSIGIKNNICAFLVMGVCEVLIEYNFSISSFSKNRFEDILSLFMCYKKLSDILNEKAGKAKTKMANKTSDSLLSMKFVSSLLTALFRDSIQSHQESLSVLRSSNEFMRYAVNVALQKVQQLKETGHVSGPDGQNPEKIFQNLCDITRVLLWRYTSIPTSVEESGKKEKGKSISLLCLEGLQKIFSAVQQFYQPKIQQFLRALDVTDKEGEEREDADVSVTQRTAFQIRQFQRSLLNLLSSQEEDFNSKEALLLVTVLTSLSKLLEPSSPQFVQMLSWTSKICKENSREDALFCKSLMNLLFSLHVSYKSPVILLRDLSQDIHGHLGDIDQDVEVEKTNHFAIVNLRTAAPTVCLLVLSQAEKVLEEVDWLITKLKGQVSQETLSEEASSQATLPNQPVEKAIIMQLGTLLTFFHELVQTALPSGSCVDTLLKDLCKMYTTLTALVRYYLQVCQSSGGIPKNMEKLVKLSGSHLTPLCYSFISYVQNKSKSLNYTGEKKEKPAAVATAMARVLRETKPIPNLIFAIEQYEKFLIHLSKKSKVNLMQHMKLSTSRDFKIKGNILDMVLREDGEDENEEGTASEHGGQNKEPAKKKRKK
UniProt Q14789, sequence (Q14789 whole entry, looked up): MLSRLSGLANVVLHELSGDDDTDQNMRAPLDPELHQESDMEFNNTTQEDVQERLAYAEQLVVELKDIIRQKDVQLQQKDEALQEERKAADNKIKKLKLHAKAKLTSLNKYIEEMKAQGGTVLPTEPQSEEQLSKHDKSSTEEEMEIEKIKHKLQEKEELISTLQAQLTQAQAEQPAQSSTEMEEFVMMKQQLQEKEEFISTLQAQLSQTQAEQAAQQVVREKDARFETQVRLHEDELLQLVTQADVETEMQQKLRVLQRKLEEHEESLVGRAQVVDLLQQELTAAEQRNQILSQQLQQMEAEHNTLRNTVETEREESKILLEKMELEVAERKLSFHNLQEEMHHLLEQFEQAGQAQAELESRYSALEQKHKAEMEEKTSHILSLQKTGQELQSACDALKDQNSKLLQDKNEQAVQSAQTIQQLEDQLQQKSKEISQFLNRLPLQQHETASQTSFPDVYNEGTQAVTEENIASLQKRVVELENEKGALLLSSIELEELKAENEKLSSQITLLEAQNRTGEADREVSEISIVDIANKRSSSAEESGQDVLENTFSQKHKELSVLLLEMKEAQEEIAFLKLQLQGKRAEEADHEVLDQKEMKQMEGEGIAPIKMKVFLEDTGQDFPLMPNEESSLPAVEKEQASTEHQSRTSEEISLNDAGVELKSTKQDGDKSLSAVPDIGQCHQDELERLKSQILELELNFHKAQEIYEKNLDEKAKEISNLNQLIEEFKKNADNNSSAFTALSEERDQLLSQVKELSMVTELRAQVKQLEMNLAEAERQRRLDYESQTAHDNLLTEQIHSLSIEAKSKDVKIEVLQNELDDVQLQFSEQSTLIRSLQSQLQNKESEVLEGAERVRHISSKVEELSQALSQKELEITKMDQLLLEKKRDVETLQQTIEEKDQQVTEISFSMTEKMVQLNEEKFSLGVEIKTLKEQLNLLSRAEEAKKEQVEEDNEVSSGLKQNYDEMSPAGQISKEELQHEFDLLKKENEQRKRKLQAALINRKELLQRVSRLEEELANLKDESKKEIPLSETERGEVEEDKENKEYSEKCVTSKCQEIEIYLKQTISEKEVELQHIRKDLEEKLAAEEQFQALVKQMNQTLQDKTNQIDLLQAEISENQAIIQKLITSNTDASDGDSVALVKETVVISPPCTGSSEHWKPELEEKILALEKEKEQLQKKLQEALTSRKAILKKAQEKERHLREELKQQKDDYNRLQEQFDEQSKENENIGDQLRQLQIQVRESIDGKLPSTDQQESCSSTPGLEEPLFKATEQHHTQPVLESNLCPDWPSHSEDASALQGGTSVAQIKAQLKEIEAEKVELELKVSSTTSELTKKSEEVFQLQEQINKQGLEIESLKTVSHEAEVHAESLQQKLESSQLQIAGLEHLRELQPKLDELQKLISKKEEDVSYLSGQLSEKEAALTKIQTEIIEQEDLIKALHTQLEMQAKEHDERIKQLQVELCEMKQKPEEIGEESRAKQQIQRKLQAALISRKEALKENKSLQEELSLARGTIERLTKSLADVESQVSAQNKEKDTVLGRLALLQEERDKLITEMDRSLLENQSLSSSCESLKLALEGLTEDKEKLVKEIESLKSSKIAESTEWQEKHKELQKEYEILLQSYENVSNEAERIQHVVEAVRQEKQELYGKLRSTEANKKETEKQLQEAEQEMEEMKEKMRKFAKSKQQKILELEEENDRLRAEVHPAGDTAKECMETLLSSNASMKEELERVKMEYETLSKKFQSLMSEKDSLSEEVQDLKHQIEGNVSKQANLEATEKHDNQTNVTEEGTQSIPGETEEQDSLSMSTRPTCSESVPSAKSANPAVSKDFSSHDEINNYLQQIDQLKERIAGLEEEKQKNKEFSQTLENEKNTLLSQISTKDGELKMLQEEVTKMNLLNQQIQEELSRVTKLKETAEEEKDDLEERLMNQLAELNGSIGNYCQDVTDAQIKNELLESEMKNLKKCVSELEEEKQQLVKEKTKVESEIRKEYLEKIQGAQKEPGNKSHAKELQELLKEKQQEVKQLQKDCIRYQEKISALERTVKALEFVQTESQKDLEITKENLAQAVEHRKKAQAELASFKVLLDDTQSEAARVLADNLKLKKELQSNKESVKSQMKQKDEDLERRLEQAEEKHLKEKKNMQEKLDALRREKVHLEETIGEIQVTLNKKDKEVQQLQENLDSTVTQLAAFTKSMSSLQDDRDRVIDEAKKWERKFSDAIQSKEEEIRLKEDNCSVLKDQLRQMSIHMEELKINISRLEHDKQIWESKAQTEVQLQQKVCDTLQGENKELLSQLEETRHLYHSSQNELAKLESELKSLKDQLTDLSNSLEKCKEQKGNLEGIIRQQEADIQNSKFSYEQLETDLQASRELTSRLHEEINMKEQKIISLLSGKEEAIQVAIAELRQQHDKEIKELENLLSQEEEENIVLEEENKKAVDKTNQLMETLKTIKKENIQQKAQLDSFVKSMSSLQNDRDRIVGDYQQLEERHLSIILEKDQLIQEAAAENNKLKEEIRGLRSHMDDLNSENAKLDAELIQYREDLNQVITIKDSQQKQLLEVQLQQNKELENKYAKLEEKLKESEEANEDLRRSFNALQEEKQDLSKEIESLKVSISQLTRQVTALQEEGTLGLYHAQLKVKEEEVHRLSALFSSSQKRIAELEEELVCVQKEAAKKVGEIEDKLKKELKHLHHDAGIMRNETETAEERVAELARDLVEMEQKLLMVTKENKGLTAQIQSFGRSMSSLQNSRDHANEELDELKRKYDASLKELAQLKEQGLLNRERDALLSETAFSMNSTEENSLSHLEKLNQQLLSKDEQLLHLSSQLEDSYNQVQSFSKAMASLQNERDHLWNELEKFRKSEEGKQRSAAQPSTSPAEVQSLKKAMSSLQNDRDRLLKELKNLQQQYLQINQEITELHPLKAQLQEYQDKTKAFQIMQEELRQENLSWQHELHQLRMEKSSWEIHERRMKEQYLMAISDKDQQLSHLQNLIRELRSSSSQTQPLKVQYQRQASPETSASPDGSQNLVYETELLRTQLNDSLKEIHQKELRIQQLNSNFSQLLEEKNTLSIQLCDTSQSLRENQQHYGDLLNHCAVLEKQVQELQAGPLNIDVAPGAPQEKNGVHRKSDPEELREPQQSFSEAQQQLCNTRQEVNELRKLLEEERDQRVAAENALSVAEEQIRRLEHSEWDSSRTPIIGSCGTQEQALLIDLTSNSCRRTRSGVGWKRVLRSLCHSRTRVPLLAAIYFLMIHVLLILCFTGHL

Compound in the assay: Cc1cccc(CC(=O)N2CCc3c2ccc(-c2cn(C)c4ncnc(N)c24)c3F)n1
The assay can be described thus: log2 fold change, soluble protein after heating vs DMSO (PISA); higher = thermal stabilisation; K562 cells, 10 uM, 30 min; active = over 0.2 and 3.5 SD of the protein, either way, in both replicates (recomputed). The method, boiled down: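 Aliquots of K562 cells (2×10^6 cells/mL) treated with 10 μM compound for 30 min were heated for 3 min over 48°C-58°C. After pooling and extraction in PBS with 0.5% NP-40 at 4°C, soluble protein from a 21,000xg, 90 min spin was quantified by TMTpro 16plex LC-MS/MS with channel sums equalised. Thermal stability is expressed against control samples, from duplicates, as a log2 fold change.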
Take FUBP3 (UniProt Q96I24): the log2 fold change is 0.009.
Take FKBP3 (UniProt Q00688): the log2 fold change is -0.03.
As for HDAC6 (UniProt Q9UBN7), the figure is -0.086.
As for GALK1 isoform 2 (UniProt P51570), the figure is 0.062.
On to IFRD2 isoform 2 (UniProt Q12894), for which the log2 fold change is -0.019.
Next, FKBP7 (UniProt Q9Y680): -0.04.
Turning to HEATR3 (UniProt Q7Z4Q2), the log2 fold change was 0.389 (active).
As for FKBP4 (UniProt Q02790), the figure is 0.017; as for GABARAPL2 (UniProt P60520), 0.096.
Next, GIGYF2 (UniProt Q6Y7W6): 0.045.
As for GSR (UniProt P00390), the figure is 0; as for GNAS (UniProt Q5JWF2), -0.001.
Turning to HIST2H2BF isoform 2 (UniProt Q5QNW6), the log2 fold change was -0.189.
Next, HLTF (UniProt Q14527): 0.017; GALNT4 (UniProt Q8N4A0): -0.042.
As to FBXO7 (UniProt Q9Y3I1), the log2 fold change is -0.006.
As for GMEB1 (UniProt Q9Y692), the figure is -0.048.
Next, GLUD1 (UniProt P00367): 0.012; FANCI (UniProt Q9NVI1): 0.041.
Regarding HDAC10 (UniProt Q969S8), the log2 fold change was -0.073.
Next, FUCA1 (UniProt P04066): -0.001.
With GUK1 isoform 2 (UniProt Q16774), the log2 fold change is 0.053.
As for GOLGB1 isoform 2 (UniProt Q14789), the log2 fold change is -0.03.
